# Reference: PubChem BioAssay (NCATS)
# Inconclusive results are not listed. Activity calls are given as the source filed them. The call rests on the fitted dose curve; in most records, active means well fitted inhibition curve with a large enough effect; inconclusive means small, poorly fitted or top-dose-only effect; inactive means no such curve, though single readings can be large or run the other way.
# Experiment: qHTS for Inhibitors of ATXN expression: Validation (AID 588378); further: nearly all actives have a fitted effect of over 75% in size
# Conditions: cell-based ATXN2 expression reporter assay, luminescence; series mostly up to 57.1 µM; activity change, negative = inhibition: at the top concentration
# Text: Spinocerebellar ataxia type 2 (SCA2) is a multisystem neurodegenerative disease caused by a dominantly-acting mutation leading to expansion of a polyQ domain in the ataxin-2 protein (ATXN2). SCA2 patients develop progressive ataxia and later lose function in other neuronal systems. Prominent parkinsonian signs develop in some patients. Similar to many neurodegenerative disorders, no symptomatic or disease-modifying treatments are known.
# The primary objective of project is to identify compounds inhibiting ATXN2 expression and to test them for efficacy in SCA2 mouse models. To this end, in a collaboration between Dr. Daniel Scoles and scientists at NCGC, a cell-based assay adapted to high-throughput screening has been developed to screen the NIH Molecular Libraries Small Molecule Repository (MLSMR).
# NIH Chemical Genomics Center [NCGC]
# NIH Molecular Libraries Probe Centers Network [MLPCN]
# Assay Submitter (PI): Stefan Pulst and Daniel Scoles, University of Utah
# 4 ul of HEK293-ATXN2-FFLuc cell suspension (TBD cells/microL in phenol-red free DMEM) are dispensed into Greiner white solid bottom 1536-well assay plates, yielding a final well density of TBD cells/well. Plates are incubated for 2 hrs at 37 degrees C in 5% humidified CO2 to allow cell attachment. Compounds are then transferred via Kalypsys pin tool equipped with 1536-pin array (10nl slotted pins, V&P Scientific, San Diego, CA). In addition, duplicate serial dilutions of the control compounds ChemBridge 5553825, a previously identified ATXN2 expression inhibitor, and a known luciferase inhibitor, are pin-transferred. After incubation at 37 degrees C in 5% humidified CO2 for 24 hrs, CellTiter-Fluor reagent (1 ul) (Promega, Madison, WI) is then added and plates are incubated for 30 minutes, before being transferred to a ViewLux high-throughput CCD imager (PerkinElmer), wherein single end-point fluorescence measurements are acquired using the 405 nm excitation/525 nm emission filter set to assess cell viability. Next, Bright-Glo luciferase substrate detection reagent (3 ul) (Promega, Madison, WI) is added to each well and incubated for an additional 5 minutes. Luminescence is then measured on the ViewLux imager equipped with a clear emission filter using a 2 sec exposure.
# On the % scale 0 is the no-effect control and ±100 the full control effect; potency means the concentration at half of the fitted maximal effect.
Compound,"activity change, negative = inhibition",Potency
O=c1cc(-c2ccccc2)[nH]c2nc(Cl)ccc12,-26.2% (inactive),–
COc1ccccc1N1CCN(CCCNc2c(C)c(=O)n(C)c(=O)n2C)CC1,-1.99% (inactive),–
CN1CC(O)C(O)C(O)C1CO (stereo not given),-4.82% (inactive),–
Cn1c(=O)c2[nH]c(C3CCCC3)nc2n(C)c1=O,-3.57% (inactive),–
CC1=C(/C=C/C(C)=C/C=C/C(C)=C\C(=O)O)C(C)(C)CCC1,-0.906% (inactive),–
C=CC1(C)CC(=O)C2(O)C(C)(O1)C(OC(C)=O)C(O)C1C(C)(C)CCC(O)C12C (stereo not given),16.2% (inactive),–
O=c1cc(-c2ccccc2F)[nH]c2cc3c(cc12)OCO3,18.5% (inactive),–
CSc1nc(N)c2ncn([C@@H]3O[C@H](COP(=O)(O)OP(=O)(O)O)C(O)[C@H]3O)c2n1 (stereo not given in full),29.2% (inactive),–
CCC1(O)CC2CN(CCc3c([nH]c4ccccc34)[C@@](C(=O)OC)(c3cc4c(cc3OC)N(C=O)C3[C@]45CCN4CC=C[C@@](CC)([C@@H](OC(C)=O)[C@]3(O)C(=O)OC)[C@H]45)C2)C1 (stereo not given in full),2.65% (inactive),–
NCCCCN=C(N)N,-4.88% (inactive),–
COc1ccc(CCN(C)CCc2ccc(OC)c(OC)c2)cc1OC,-17.1% (inactive),–
CN(CC[C@@H](Oc1ccc(C(F)(F)F)cc1)c1ccccc1)CC(=O)O,-8.87% (inactive),–
COc1cc(CC(=O)O)ccc1O,-0.723% (inactive),–
NC(N)=[N+]1CCc2ccccc2C1,8.5% (inactive),–
COc1ccc2c(c1)CCC1C2CC[C@@]2(C)C1CC[C@@H]2NCCCCCCN1C(=O)C=CC1=O (stereo not given in full),-3.83% (inactive),–
NCC(O)(CS(=O)(=O)O)c1ccc(Cl)cc1 (stereo not given),0.431% (inactive),–
N[C@@H](Cc1ccc(O)c(I)c1)C(=O)O,-0.455% (inactive),–
COC(=O)[C@H](NC(=O)c1cc(-c2ccccc2)nc2ccccc12)c1ccccc1,-5.24% (inactive),–
CNc1ncnc2c1ncn2[C@H]1C[C@H](OP(=O)(O)O)[C@@H](COP(=O)(O)O)O1,-0.834% (inactive),–
NC[C@@H]1O[C@H](c2ccccc2)Cc2c1ccc(O)c2O,-15.1% (inactive),–

Compound,"activity change, negative = inhibition",Potency
COCc1nc2c([nH]1)c(=O)n(C)c(=O)n2CC(C)C,1.32% (inactive),–
O=C(O)CCC(=O)N1CCCC1C(=O)O (stereo not given),-6.91% (inactive),–
Nc1ccc(-c2ccc3ccccc3n2)cc1,7.58% (inactive),–
CC(C)NCC(O)COc1ccc(CC(N)=O)cc1 (stereo not given),3.48% (inactive),–
NC(Cc1cccc(-c2ccccc2CP(=O)(O)O)c1)C(=O)O (stereo not given),-4.25% (inactive),–
O=C(O)C1=CCCN(CCON=C(c2ccccc2)c2ccccc2)C1,-2.53% (inactive),–
C=CCn1c(=O)c2c(nc(-c3ccc(S(=O)(=O)O)cc3)n2C)n(C)c1=O,30.2% (inactive),–
N#Cc1cc2nc(O)c(O)nc2cc1[N+](=O)[O-],-6.64% (inactive),–
O=c1[nH]c2cc(Cl)ccc2c(O)c1-c1ccc(Oc2ccccc2)cc1,-2.86% (inactive),–
Cc1ccc2c(c1)C(N1CCN(C)CC1)=Nc1cccnc1N2,-0.79% (inactive),–
CN(C)CCCc1cc(C(=O)Nc2ccc(-c3ccncc3)cc2)ccc1O,-15.3% (inactive),–
CC(C)(C)NCC(O)COc1cccc2[nH]c(=O)[nH]c12 (stereo not given),-7.91% (inactive),–
NC(C(=O)N[C@@H]1C(=O)N2C(C(=O)O)=C(Cl)CS[C@H]12)c1ccccc1 (stereo not given in full),17.2% (inactive),–
NC1(C(=O)O)CC1,-1.85% (inactive),–
COc1ccc2c(c1)c(CC(=O)O)c(C)n2C(=O)c1ccccc1,-4.24% (inactive),–
N=C(N)SCCc1cnc[nH]1,16% (inactive),–
N#Cc1cc([N+](=O)[O-])c2sc(C(N)=O)[n+]([O-])c2c1,15.7% (inactive),–
O=C(N[C@@H](Cc1ccccc1)C(=O)CCl)OCc1ccccc1,–,3.98 µM (active)
Oc1cc2c(cc1O)C(c1ccccc1)CNCC2 (stereo not given),-8.64% (inactive),–
NC1(C(=O)O)CCCCC1,7.04% (inactive),–
